# Source: PubChem BioAssay (NCI)
# The panel holds about 83,000 compounds, 20% with a hit somewhere; the sample as a whole holds those more often.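 Percent growth is the endpoint: 0 to 100 indicates growth inhibition (40 means 60% inhibition), 0 means no net growth, and negative values indicate cell death.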 Unmarked numbers belong to inactive results. Activity calls are given as the source filed them. How the source made its calls: active means growth percent below 10; inactive means the rest.
# How the values were obtained:
# Assay in all cases: NCI-60 one-dose screen, 48 h (100 = growth as untreated, 0 = no growth, -100 = all killed)
# [1] = system: HCT-15 colon; settings: 10 µM unless noted
# [2] = system: HT29 colon; settings: 10 µM unless noted
# [3] = system: SNB-75 CNS; settings: 10 µM unless noted
# [4] = system: SNB-19 CNS; settings: 10 µM unless noted
# [5] = system: U251 CNS; settings: 10 µM unless noted
# [6] = system: PC-3 prostate; settings: 10 µM unless noted
# [7] = system: SK-MEL-5 melanoma; settings: 10 µM unless noted
# [8] = system: UACC-62 melanoma; settings: 10 µM unless noted
# [9] = system: SK-MEL-28 melanoma; settings: 10 µM unless noted
# [10] = system: SK-MEL-2 melanoma; settings: 10 µM unless noted
# [11] = system: EKVX NSCLC; settings: 10 µM
# [12] = system: SN12C renal; settings: 10 µM unless noted
# [13] = system: UO-31 renal; settings: 10 µM unless noted
# [14] = system: TK-10 renal; settings: 10 µM unless noted
# [15] = system: ACHN renal; settings: 10 µM unless noted
# [16] = system: CAKI-1 renal; settings: 10 µM unless noted
# [17] = system: A498 renal; settings: 10 µM unless noted
# [18] = system: CCRF-CEM leukemia; settings: 10 µM
# [19] = system: MOLT-4 leukemia; settings: 10 µM unless noted
# [20] = system: LOX IMVI melanoma; settings: 10 µM unless noted
SMILES,growth [1],growth [2],growth [3],growth [4] [%],growth [5],growth [6],growth [7],growth [8],growth [9] [%],growth [10] [%],growth [11] [%],growth [12] [%],growth [13],growth [14],growth [15],growth [16],growth [17] [%],growth [18],growth [19],growth [20]
CCOc1ccc(/C=N/NC(=O)c2cccc3ccccc23)cc1OCC,97.2%,103%,106%,110,100%,90.1%,92.1%,93.4%,103,106,99.1,96.1,81.6%,111%,102%,99.3%,78.1,84.1%,88.3%,
Clc1ccc(I)c2ccccc12,96.4%,111%,96.5%,110,96.3%,102%,109%,111%,114,,,111,82.6%,92.6%,103%,95.6%,117,,98.9%,59.4%
O=[N+]([O-])c1ccc(-c2ncc(-c3ccc(O)cc3O)[nH]2)cc1,100%,123%,103%,93.3,103%,98%,109%,95.3%,108,,92.4,101,102%,124%,106%,,101,-19.1% (active),99.1%,103%
O=C(Nc1ccc(-n2cc(-c3ccncc3)c(-c3ccc(Cl)c(O)c3)n2)cc1)c1cc(C(F)(F)F)cc(C(F)(F)F)c1,27.8%,11.1%,12.2%,72.5,54.3%,72.1%,55.8%,68.5%,45.9,,97.4,74.7,67.5%,65.4%,54.3%,60.4%,87.7,72.9%,55.6%,53.1%
CCCCCCCCCC(C)NC(=O)CCl (stereo unspecified),89.6%,114%,69.8%,86.5,82.1%,94.5%,97.5%,93.4%,95.3,,,75.1,83.7%,,93%,93.4%,,,72.1%,47.9%
N#Cc1c2cccnc2c2nnc3cc(Cl)c(Cl)cc3n12,1.83% (active),-50.6% (active),-6.13% (active),63.1,26.2%,18.4%,86.1%,52.5%,17.6,,80.8,75,30.8%,-31.8% (active),10.2%,-3.12% (active),,29.1%,7.72% (active),21.9%
C=CCNCCC#N,99.9%,105%,79.1%,102,107%,98.5%,99.1%,109%,106,,,109,102%,110%,105%,113%,120,,107%,59.5%
CCOC(=O)CSSCC(=O)OCC,102%,112%,94.4%,108,98.4%,100%,99.8%,98.4%,107,111,105,103,100%,103%,103%,97.5%,118,95.9%,90.3%,
O=C(N/N=C\c1ccc(-c2ccc(Br)cc2)o1)c1cc2oc(-c3cccc(C(F)(F)F)c3)cc2[nH]1,84.5%,110%,72.3%,97.9,84.1%,102%,102%,108%,81.5,,142,107,122%,127%,95%,,87.6,0.0711% (active),66.6%,86%
CCCCCCCCc1ccc(CCC(N)(CO)CO)cc1,-10% (active),-83.4% (active),57.6%,52.5,-85.2% (active),37.1%,90.7%,86.2%,92.8,,54.8,,-7.93% (active),16.6%,-37.2% (active),16.1%,90.1,-5.69% (active),-28.3% (active),-54% (active)
O=C1OC(c2ccc(-c3ccccc3)cc2)=C/C1=C/c1c2ccccc2cc2ccccc12,74.8%,103%,78.7%,94.1,98%,98.5%,104%,99.3%,87.7,,65.5,101,92.8%,77.9%,97.6%,,83.7,69.9%,72.6%,95.8%
O=C(Cc1ccccc1[N+](=O)[O-])c1ccc2c(c1)OCO2,104%,102%,91.3%,97.7,98.8%,96.8%,103%,88.8%,105,99.4,97.5,96,80.1%,91.6%,103%,97.8%,77.9,76.3%,86.6%,
COc1cc(-c2nn(-c3ccc(NC(=O)c4ccc(Cl)c(C(F)(F)F)c4)cc3)cc2-c2ccncc2)ccc1Cl,-44.1% (active),-75.5% (active),-7.6% (active),32.9,22.2%,2.37% (active),-93.3% (active),-0.867% (active),35.7,,24.3,52.7,16.3%,6.27% (active),18.2%,-16.7% (active),31.9,6.52% (active),3.94% (active),21.6%
CC(CCN1CCN(CCC(C)CC(C)(C)C)C1CC(C)CC(C)(C)C)CC(C)(C)C (stereo unspecified),87.5%,39.4%,80.7%,102,91.6%,56.7%,108%,103%,105,,82.6,91.2,66.2%,85.2%,90.4%,96.4%,112,83.1%,88.7%,81.8%
C/C=C/C/C=C/[C@H](C)C[C@H](O)[C@@H]1C[C@@H]2O[C@H]2/C=C/[C@H](O)[C@@H](O)/C=C/C[C@H](C)CC(=O)O1,66.1%,68.4%,90.9%,97.4,87.4%,115%,72.9%,71.3%,101,,121,79.1,56.9%,42.8%,77.5%,,,51.3%,81.5%,88.3%
C[C@H]1C[C@@H](n2cnc3c(N)nccc32)[C@H](O)[C@@H]1O,87.8%,89.2%,100%,82,69.2%,110%,96.7%,98.7%,88,106,96.3,92.3,167%,119%,101%,116%,120,23.6%,65%,
COC1=CC(c2ccc[nH]2)=N/C1=C\c1[nH]c(C)c(C(=O)CCCCC(=O)NC(C)(C)C)c1C,-31.8% (active),3.41% (active),41.5%,70.1,22%,-31.3% (active),50.8%,69.1%,,98,,55.3,18%,-18.2% (active),71.8%,34.1%,,68.5%,21.2%,-34.4% (active)
